Source: PubChem BioAssay AID651814 (National Center for Advancing Translational Sciences (NCATS), 2012)
Hit rate of the full screen: of about 2,100 compounds, about 590 (28%) were called active. Another 42% or so got no clear call; they are omitted. The list shows a part of the results. Unmarked numbers belong to inactive results. Calls follow the shape of the dose curve; as a rule, active = well fitted inhibition curve with a large enough effect; inconclusive = small, poorly fitted or top-dose-only effect; inactive = flat fitted curve, though single readings scatter.

target: DNA dC->dU-editing enzyme APOBEC-3F (Homo sapiens) (UniProt Q8IUX4); assay: qHTS for inhibitors of Vif-A3F interactions: Cherry picks; settings: HeLa A3F-eYFP + Vif (tagged APOBEC3F with the HIV-1 protein that degrades it), eYFP fluorescence, 24 h; also: nearly all actives have a fitted effect of over 70% in size;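 as to max response: % of control where 0% means no effect; active compounds raise eYFP fluorescence by blocking Vif-driven A3F loss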
In short: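 HeLa cells stably expressing A3F-eYFP plus Vif, cultured overnight, then exposed to compounds at several concentrations for 24 h at 37 deg C. Reduced Vif-driven degradation read as rising eYFP fluorescence (488 nm ex/500-530 nm em) by laser-scanning cytometry; MG132 as positive control.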
Potency is read from the fitted curve at half-maximal effect.

DNA dC->dU-editing enzyme APOBEC-3F (Homo sapiens), sequence (Q8IUX4 whole entry, looked up): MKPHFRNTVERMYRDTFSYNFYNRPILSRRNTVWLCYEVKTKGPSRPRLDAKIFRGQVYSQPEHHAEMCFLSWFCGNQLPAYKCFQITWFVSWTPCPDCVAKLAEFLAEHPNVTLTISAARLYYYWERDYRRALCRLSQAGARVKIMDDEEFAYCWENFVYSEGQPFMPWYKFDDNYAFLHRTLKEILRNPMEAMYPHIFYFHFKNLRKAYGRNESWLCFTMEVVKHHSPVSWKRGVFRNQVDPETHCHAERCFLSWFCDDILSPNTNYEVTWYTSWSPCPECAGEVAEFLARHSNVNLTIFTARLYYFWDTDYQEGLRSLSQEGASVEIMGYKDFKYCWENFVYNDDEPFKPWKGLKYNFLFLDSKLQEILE

**Q.** For CCOc1ccccc1Nc1nnc(-c2cc3cc(OC)ccc3oc2=O)s1, which Potency is on record?
**A.** 7.31 µM (active)

**Q.** For COc1ccc(NS(=O)(=O)c2cc([N+](=O)[O-])ccc2N/N=C/c2c(C)[nH]c3ccccc23)cc1, which Potency is on record?
**A.** 16.4 µM (active)

**Q.** N#CC1=C(N)Oc2cc(N)ccc2C1c1ccc(F)cc1F (stereo unspecified) was tested. Which Potency did it give?
**A.** 18.4 µM (active)

**Q.** Which Potency does the source give for CCc1ccc(C2=NN(S(C)(=O)=O)C(c3cccs3)C2)cc1 (stereo unspecified) here?
**A.** 15.8 µM (active)

**Q.** How did the max response turn out when CC1C/C(=C/c2cccs2)C(=O)/C(=C/c2cccs2)C1 (stereo unspecified) was run?
**A.** -0.33%

**Q.** How did the max response turn out when CCC(=O)OCc1cnc(C)c2oc(=O)c(C(=O)Nc3ccccc3C(F)(F)F)cc12 was run?
**A.** -0.08%

**Q.** Which Potency does the source give for O=C(Cn1ncc(Cl)c(Cl)c1=O)NCC1CCCCC1 here?
**A.** 15.8 µM (active)

**Q.** For C/C(=N\Nc1nccnc1Cl)c1ccc(Cl)c(Cl)c1, which max response is on record?
**A.** 0.009%

**Q.** For COc1ccc2[nH]c3c(c2c1)CCNC3c1ccc([N+](=O)[O-])o1 (stereo unspecified), which Potency is on record?
**A.** 23.1 µM (active)

**Q.** Which max response does the source give for CC(=O)n1cc(/C=N/NC(=O)c2sc(C)nc2C)c2ccccc21 here?
**A.** -21.7%

**Q.** Cc1ccc(-c2csc(NC3OC(=O)c4ccccc43)n2)cc1 (stereo unspecified) was tested. Which Potency did it give?
**A.** 14 µM (active)

**Q.** Which Potency does the source give for COc1cccc(/C(O)=C/c2nc3ccc(C(=O)NCCc4cccc(C)c4)cc3[nH]c2=O)c1 here?
**A.** 11.6 µM (active)

**Q.** Which Potency does the source give for CN(C)c1ccc(/C=C/c2ccnc3ccc(-c4ccccc4)cc23)cc1 here?
**A.** 2.31 µM (active)

**Q.** Which max response does the source give for COc1cccc(C2CC(c3ccccc3)=NN2S(=O)(=O)c2ccc(C)cc2)c1OC (stereo unspecified) here?
**A.** -28.4%

**Q.** With Cc1ccc(NC(=O)c2ccc([N+](=O)[O-])s2)cc1S(=O)(=O)N1CCOCC1 as the compound, how does the max response read?
**A.** -11.7%

**Q.** How did the max response turn out when Cc1ccc(NC(=S)Nc2ccccn2)c(C)c1 was run?
**A.** 1.92%

**Q.** Which max response does the source give for Cc1cccc(-n2c(N)c(-c3nc4ccccc4n3C)c3nc4ccccc4nc32)c1 here?
**A.** -0.799%

**Q.** With CC(C)(C)C(=O)Nc1sc2c(c1C#N)CCN(Cc1ccccc1)C2 as the compound, how does the max response read?
**A.** -17.1%

**Q.** For COC(=O)c1ccccc1NC(=O)C1CC(=O)N(c2ccc(OC)cc2)C1 (stereo unspecified), which max response is on record?
**A.** -29%

**Q.** For COc1cccc(NC(=O)c2sc3nc(C)c(C(=O)Nc4ccc(C)cc4C)c(-c4ccco4)c3c2N)c1, which max response is on record?
**A.** -5.66%

**Q.** For N#CC1CC(c2ccccc2)Nc2cc(Cl)ccc2N1 (stereo unspecified), which max response is on record?
**A.** -26.3%

**Q.** With Nc1c(C(=O)Nc2ccc(S(=O)(=O)N3CCCC3)cc2)sc2nc3cc4c(cc3cc12)CCC4 as the compound, how does the Potency read?
**A.** 6.51 µM (active)

**Q.** For S=C(NCCSCc1ccc(Cl)cc1)Nc1ccccc1, which max response is on record?
**A.** -0.773%

**Q.** With O=C(Nc1nc(-c2ccccn2)cs1)C1CCCC1 as the compound, how does the max response read?
**A.** -4.77%

**Q.** With COc1cc(N(C)C)c(OC)cc1/C=C/c1ccnc2ccccc12 as the compound, how does the Potency read?
**A.** 20.6 µM (active)

**Q.** COc1cc(/C=C(/C#N)c2nc3ccccc3[nH]2)ccc1OCC(=O)Nc1ccccc1C(C)C was tested. Which Potency did it give?
**A.** 16.4 µM (active)

**Q.** CCN1/C(=C/C=C2/SC(=Nc3cccc4ncccc34)N(C)C2=O)Sc2ccccc21 was tested. Which Potency did it give?
**A.** 16.4 µM (active)

**Q.** How did the max response turn out when NC(=S)N/N=C\c1ccc(-c2cccc(Cl)c2Cl)o1 was run?
**A.** -18.7%

**Q.** Which Potency does the source give for Nc1c(C(=O)N/N=C/c2ccccc2Cl)oc2nc(-c3ccccc3)cc(-c3ccco3)c12 here?
**A.** 2.91 µM (active)

**Q.** Which Potency does the source give for CCC[N+](C)(C)c1ccc(/C=C/c2ccncc2)cc1 here?
**A.** 2.31 µM (active)

**Q.** Which Potency does the source give for CN1C/C(=C\c2ccc(N3CCOCC3)cc2)C(=O)/C(=C/c2ccc(N3CCOCC3)cc2)C1 here?
**A.** 18.4 µM (active)

**Q.** Which Potency does the source give for CN(C)c1ccc(/C=C/c2ccnc3ccc(Br)cc23)cc1 here?
**A.** 3.66 µM (active)

**Q.** For COc1ccc(N=Cc2oc3ccc4ccccc4c3c2O)cc1, which Potency is on record?
**A.** 5.17 µM (active)

**Q.** Which max response does the source give for CCC(=O)Nc1nonc1-c1nc2ccccc2n1Cc1ccccc1 here?
**A.** -26.4%

**Q.** With COc1ccc2oc(=O)c(-c3nc4ccccc4o3)cc2c1 as the compound, how does the Potency read?
**A.** 20.6 µM (active)

**Q.** With N#C/C(=C\c1ccc(C(=O)O)cc1)c1nc2sc3c(c2c(=O)[nH]1)CCCC3 as the compound, how does the max response read?
**A.** 1.2%

**Q.** How did the Potency turn out when CCOc1cc(N(CC)CC)ccc1/C=C(/C#N)c1nc2ccccc2[nH]1 was run?
**A.** 1.46 µM (active)

**Q.** COC(=O)c1cc(Nc2nc3ccccc3nc2NS(=O)(=O)c2ccc(C)cc2)ccc1Cl was tested. Which max response did it give?
**A.** -5.41%

**Q.** O=c1oc2cc(O)ccc2cc1-c1nc(-c2ccc(Cl)c(Cl)c2)cs1 was tested. Which Potency did it give?
**A.** 0.651 µM (active)

**Q.** With COc1ccccc1OCC(=O)N/N=C/C=C/c1ccc([N+](=O)[O-])o1 as the compound, how does the Potency read?
**A.** 10.3 µM (active)

**Q.** Which Potency does the source give for COc1ccc2nc(C)cc(SCC(=O)N/N=C/c3cccc4ccccc34)c2c1 here?
**A.** 11.2 µM (active)

**Q.** Which max response does the source give for CC1C/C(=N\NC(N)=S)c2cc(Cl)ccc2S1 (stereo unspecified) here?
**A.** -5.07%

**Q.** How did the Potency turn out when Cc1[nH]c2ccccc2c1/C=C/c1ccc2ccccc2n1 was run?
**A.** 7.31 µM (active)

**Q.** With CN(C)c1ccc(Nc2nc3ccccc3n3nnnc23)cc1 as the compound, how does the max response read?
**A.** -2.05%

**Q.** How did the Potency turn out when CCOC(=O)c1ccc(NC(=O)CSc2nc(-c3ccc(OC)cc3)cc(C(F)(F)F)c2C#N)cc1 was run?
**A.** 18.4 µM (active)

**Q.** CC[n+]1c(C=C2C=C(C)OC(C)=C2)sc2ccccc21 was tested. Which Potency did it give?
**A.** 2.31 µM (active)
